These results are taken from PubChem BioAssay.

Test [1] in a line: anti-His antibody binders, primary screen, artefact control for SMM control protein annotation, biochemical, small-molecule microarray, 635 nm fluorescence (AID 1128).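 Also: score merges feature fluorescence with signal-to-noise for each printed compound spot.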 The settings on record: anti-His Alexa647 antibody binding, higher = more signal.
The subject of test [2] is Human papillomavirus type 1a E7 protein (residues 1-88). The test is described as follows: HPV1a E7 small-molecule binders, primary screen, biochemical, small-molecule microarray, residues 1-88, 635 nm (AID 1129). To be noted: small-molecule microarray binding, fluorescence 635 nm; higher = more signal.
Test [3] concerns the target Focal adhesion kinase 1 (Homo sapiens) (UniProt Q05397). The test is described as follows: small-molecule microarray binders of FAK, primary screen, biochemical, 635/667 nm fluorescence, BSA, DTT (AID 1130).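 Also: composite of spot emission at 667 nm and signal to noise over triplicate slides.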 To be noted: PTK2 binding, 635 nm fluorescence, higher = more signal.
In test [4] the test system is Fibrinogen (Alexa647-labelled). Put plainly: fibrinogen binders on compound microarrays, profiling panel, artefact control for SMM control-protein annotation, biochemical, small-molecule microarray, 635/667 nm fluorescence (AID 1131).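 Also: z-score merges 667 nm fluorescence with per-spot signal-to-noise over triplicate slides.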 The settings on record: fibrinogen-A647 binding fluorescence, higher = more signal.
The target of test [5] is Follistatin (Homo sapiens) (UniProt P19883). Put plainly: follistatin binders on small-molecule microarrays, primary screen, biochemical, small-molecule microarray, 635/667 nm fluorescence (AID 1132). The settings on record: FST binding, 635 nm fluorescence, higher = more signal.
Test [6] has as its target Fibroblast growth factor 2 (Homo sapiens) (UniProt P09038). The test is described as follows: FGF2 binders on small-molecule microarrays, primary screen, biochemical, small-molecule microarray, 635/667 nm fluorescence (AID 1133). The settings on record: small-molecule microarray binding, FGF2, fluorescence 635/667; higher = more signal.
Test [7] in a line: mitochondrial membrane potential change in A549 cells, profiling panel, cell-based, JC-1 fluorescence, basal, 24 h, 100 nL (AID 1138).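 Also: A549 lung adenocarcinoma cells under basal conditions with no added stimulus; test concentration not given here.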 To be noted: higher = more signal.
The next test concerns Lefty1. The test is described as follows: Lefty1 binders on small-molecule microarrays, primary screen, biochemical, small-molecule microarray, 635/667 nm fluorescence (AID 1139). To be noted: small-molecule microarray binding, fluorescence 635/667; higher = more signal.
Test [8] relates to wheat germ agglutinin (Triticum aestivum), Alexa647-labelled. Put plainly: wheat germ agglutinin binders on compound microarrays, profiling panel, artefact control for SMM control-protein annotation, biochemical, small-molecule microarray, 635/667 nm fluorescence (AID 1140).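 Also: score merges 667 nm feature emission with signal to noise over triplicate slides.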 To be noted: WGA-A647 binding, 635 nm fluorescence, higher = more signal.
Test [9] has as its target Luciferin 4-monooxygenase (Photinus pyralis) (UniProt P08659). Put plainly: firefly luciferase enzyme inhibitors, primary screen, biochemical, luminescence, purified enzyme, 2006 set (AID 1141).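 Also: cell-free assay with purified firefly luciferase at 100 ng per well in PBS; test concentration not given here.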 To be noted: SteadyGlo luminescence, 30 min, higher = more signal, called active from +8 up or from −8 down.
The subject of test [10] is Wnt5a (protein binding on small-molecule microarray). Put plainly: Wnt5a binders on small-molecule microarray, primary screen, biophysical, 635/667 nm fluorescence (AID 1142).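 Also: fluorescence read at 667 nm with signal to noise per printed feature.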 The settings on record: 635 nm fluorescence, higher = more signal.
Test [11] in a line: cell viability in Huh7 cells, primary screen, cytotoxicity control for HCV replication inhibitor project, CellTiter-Glo luminescence, basal, 48 h (AID 1143).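 Also: Huh7 hepatoma cells carrying a hepatitis C replication reporter with no stimulus; test concentration not given here.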 The settings on record: Huh7 HCV replicon, higher = more signal, called active from +8 up or from −8 down. (Cellular ATP, detected with luciferase, serves as a proxy for viable cell number.)
Test [12] can be described thus: P. aeruginosa biofilm formation inhibitors, primary screen, PAO1 strain, BacTiter-Glo luminescence, LB-PBS (AID 1144). The settings on record: 12 h, higher = more signal.
Test [13] in a line: CREB reporter modulators without forskolin, primary screen, cell-based, PC12, CRE-LacZ reporter, unstimulated (AID 1145). The settings on record: no forskolin, luminescence, 4.5 h, higher = more signal, called active from +8 up or from −8 down.
The nature of test [14]: CREB reporter modulators under forskolin, primary screen, cell-based, PC12, CRE-LacZ reporter, forskolin-stimulated (AID 1146).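 Also: PC12 cells with 6xCRE LacZ reporter stimulated by forskolin 10 µM; beta-galactosidase reporter signal reflecting CREB driven transcription.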 To be noted: luminescence, 4.5 h, higher = more signal, called active from +8 up or from −8 down.
For test [15], the target named is Streptavidin (Streptomyces avidinii) (UniProt P22629). The test is described as follows: streptavidin binders on small-molecule microarray, primary screen, artefact control for SMM compound annotation, biophysical, 635/667 nm fluorescence (AID 1147).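 Also: signal reflects streptavidin binding to arrayed compounds as a control protein.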 To be noted: streptavidin binding, higher = more signal.
Test [16] is described as follows: small-molecule binders of probe aInhba, primary screen, biochemical, small-molecule microarray, 635/667 nm fluorescence (AID 1148).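 Also: score merges 667nm spot fluorescence with signal-to-noise for antibody binding to printed compounds.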 The settings on record: higher = more signal.
Test [17] concerns the target Torsin-1A (Homo sapiens) (UniProt O14656). The test is described as follows: torsin A binders from cell lysate, primary screen, small-molecule microarray, wild-type, 635/667 nm (AID 1149). To be noted: COS7 hTOR1A-WT lysate, 635 nm fluorescence, higher = more signal.
For test [18] the target is unchanged. The test is described as follows: small-molecule binders of mutant TOR1A in lysate, primary screen, cell lysate, small-molecule microarray, COS7 lysate, 635/667 nm fluorescence (AID 1150).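 Also: score pools 667 nm emission and signal to noise measuring lysate protein binding.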 To be noted: COS7 hTOR1A mutant lysate, 635 nm fluorescence, higher = more signal.
For test [19], the system named is Sonic hedgehog protein (Shh). Put plainly: small-molecule binders of Shh protein, primary screen, biochemical, small-molecule microarray, 635/667 nm fluorescence (AID 1151).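 Also: Shh protein binding to compounds spotted on small-molecule microarray slides; score combines spot fluorescence intensity with signal-to-noise across triplicate slides.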 The settings on record: small-molecule microarray binding, 635 nm fluorescence; higher = more signal.

Activity calls are given as the source filed them. Unless noted, no rule for the calls is given here.

Follistatin (Homo sapiens), sequence (P19883 whole entry, looked up): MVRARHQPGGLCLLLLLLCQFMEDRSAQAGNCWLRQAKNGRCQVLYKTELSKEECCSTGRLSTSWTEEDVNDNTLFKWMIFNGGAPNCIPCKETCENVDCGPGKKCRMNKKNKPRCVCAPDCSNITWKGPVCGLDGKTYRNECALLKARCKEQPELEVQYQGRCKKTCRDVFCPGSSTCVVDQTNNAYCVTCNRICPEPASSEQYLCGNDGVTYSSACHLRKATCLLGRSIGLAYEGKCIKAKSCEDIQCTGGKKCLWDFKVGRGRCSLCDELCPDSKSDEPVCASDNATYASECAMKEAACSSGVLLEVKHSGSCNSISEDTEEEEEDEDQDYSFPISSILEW
Streptavidin (Streptomyces avidinii), sequence (P22629 whole entry, looked up): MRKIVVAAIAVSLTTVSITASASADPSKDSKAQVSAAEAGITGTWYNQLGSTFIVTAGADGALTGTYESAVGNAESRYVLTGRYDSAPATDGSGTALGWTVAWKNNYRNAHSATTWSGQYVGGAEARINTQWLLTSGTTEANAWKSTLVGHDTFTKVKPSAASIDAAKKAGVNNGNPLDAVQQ
Torsin-1A (Homo sapiens), sequence (O14656 whole entry, looked up): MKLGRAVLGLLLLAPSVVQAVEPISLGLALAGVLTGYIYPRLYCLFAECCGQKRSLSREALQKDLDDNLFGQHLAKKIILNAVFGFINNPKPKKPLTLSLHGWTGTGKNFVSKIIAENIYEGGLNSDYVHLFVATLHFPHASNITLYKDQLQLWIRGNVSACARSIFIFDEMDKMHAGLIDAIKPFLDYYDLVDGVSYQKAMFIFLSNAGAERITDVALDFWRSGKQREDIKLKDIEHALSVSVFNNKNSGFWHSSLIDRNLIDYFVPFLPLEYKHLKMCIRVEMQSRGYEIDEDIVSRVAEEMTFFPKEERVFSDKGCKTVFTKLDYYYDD
Focal adhesion kinase 1 (Homo sapiens), sequence (Q05397 whole entry, looked up): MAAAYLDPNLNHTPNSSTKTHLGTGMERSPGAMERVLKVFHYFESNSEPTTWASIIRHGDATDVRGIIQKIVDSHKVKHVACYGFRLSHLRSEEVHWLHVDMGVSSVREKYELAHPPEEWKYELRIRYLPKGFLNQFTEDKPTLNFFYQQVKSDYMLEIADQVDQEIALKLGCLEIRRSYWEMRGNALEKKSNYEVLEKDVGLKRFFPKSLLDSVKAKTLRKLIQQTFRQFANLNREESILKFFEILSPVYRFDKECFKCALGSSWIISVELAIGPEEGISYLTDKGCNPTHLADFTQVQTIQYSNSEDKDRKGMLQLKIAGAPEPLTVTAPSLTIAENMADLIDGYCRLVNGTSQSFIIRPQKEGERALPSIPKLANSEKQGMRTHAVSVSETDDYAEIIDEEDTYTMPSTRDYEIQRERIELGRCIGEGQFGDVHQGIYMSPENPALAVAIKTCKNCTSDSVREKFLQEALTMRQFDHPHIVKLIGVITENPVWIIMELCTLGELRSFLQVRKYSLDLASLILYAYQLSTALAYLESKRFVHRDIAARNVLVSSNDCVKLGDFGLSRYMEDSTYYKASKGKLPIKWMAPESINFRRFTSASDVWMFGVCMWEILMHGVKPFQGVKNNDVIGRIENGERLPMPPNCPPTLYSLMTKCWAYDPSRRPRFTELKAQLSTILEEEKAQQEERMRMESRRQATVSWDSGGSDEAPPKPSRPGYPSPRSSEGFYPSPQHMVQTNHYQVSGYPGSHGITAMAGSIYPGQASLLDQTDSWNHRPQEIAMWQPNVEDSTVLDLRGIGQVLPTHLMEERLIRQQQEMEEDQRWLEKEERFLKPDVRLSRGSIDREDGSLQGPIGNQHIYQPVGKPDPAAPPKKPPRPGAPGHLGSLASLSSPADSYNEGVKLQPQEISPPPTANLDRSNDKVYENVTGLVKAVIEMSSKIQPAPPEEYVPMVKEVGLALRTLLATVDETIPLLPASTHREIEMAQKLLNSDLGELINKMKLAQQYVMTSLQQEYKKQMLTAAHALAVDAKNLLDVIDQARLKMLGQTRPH
Fibroblast growth factor 2 (Homo sapiens), sequence (P09038 whole entry, looked up): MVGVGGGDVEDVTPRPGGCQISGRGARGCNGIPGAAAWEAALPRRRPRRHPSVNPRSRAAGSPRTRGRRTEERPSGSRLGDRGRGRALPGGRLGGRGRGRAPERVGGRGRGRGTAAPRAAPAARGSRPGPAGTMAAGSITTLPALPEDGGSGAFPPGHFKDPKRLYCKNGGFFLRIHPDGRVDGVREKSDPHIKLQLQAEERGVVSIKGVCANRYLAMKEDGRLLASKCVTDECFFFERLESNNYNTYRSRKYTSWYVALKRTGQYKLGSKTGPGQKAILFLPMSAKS
Luciferin 4-monooxygenase (Photinus pyralis), sequence (P08659 whole entry, looked up): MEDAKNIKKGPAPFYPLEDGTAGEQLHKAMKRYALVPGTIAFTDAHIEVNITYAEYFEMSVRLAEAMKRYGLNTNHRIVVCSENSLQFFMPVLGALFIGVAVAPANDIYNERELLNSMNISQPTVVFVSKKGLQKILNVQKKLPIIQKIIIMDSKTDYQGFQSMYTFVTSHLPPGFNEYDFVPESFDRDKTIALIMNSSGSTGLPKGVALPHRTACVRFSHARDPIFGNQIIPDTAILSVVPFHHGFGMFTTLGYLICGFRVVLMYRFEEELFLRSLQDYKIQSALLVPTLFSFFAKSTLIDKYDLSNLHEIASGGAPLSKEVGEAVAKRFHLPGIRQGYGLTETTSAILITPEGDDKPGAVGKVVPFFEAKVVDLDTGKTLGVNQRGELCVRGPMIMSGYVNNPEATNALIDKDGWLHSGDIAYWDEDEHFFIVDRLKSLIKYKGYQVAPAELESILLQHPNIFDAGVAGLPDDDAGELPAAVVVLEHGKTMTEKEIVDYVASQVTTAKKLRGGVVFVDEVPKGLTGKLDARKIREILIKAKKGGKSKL

Take `[N-]=[N+]=Nc1ccccc1[C@@H]1OC(c2ccc(OCCCO)cc2)=N[C@]1(CCS(=O)(=O)c1ccccc1)C(=O)NCc1ccccc1`: the composite z-score came out at 1.13 in test [1]; 0.742 in test [2]; 1.03 in [3]; 0.982 in test [4]; 1.3 in test [5]; 1.06 in test [6]. Besides, the composite z-score with Lefty1 is -0.141; in [8], 1.2; in test [10], 0.554; in [15], 1.3; in test [16], 0.293; with Torsin-1A (Homo sapiens) [17] it was 1.53. Further, the figures for the composite z-score (in the test with Torsin-1A (Homo sapiens) [18]; in [19]) were 1.29 and 0.565, respectively. The z-score was 0.27 in [7]; -11.9 (active) in [9]; -1.97 (inactive) in [11]; 0.156 (inactive) in test [12]; -0.744 (inactive) in [13]; -0.653 (inactive) in test [14].

In the case of `COc1ccc([Si](C)(C)[C@@H]2[C@@H](CCO)O[C@]3(C(=O)N(Cc4ccccc4)c4ccc(N5C(=O)COc6ccccc65)cc43)[C@H]2C)cc1`, the composite z-score is 0.807 in [1]; 1.13 in test [2]; 0.294 in test [3]; 0.191 in [4]; 0.197 in test [5]; -0.177 in [6]. Moreover, the composite z-score in the test on Lefty1 is 0.351; in test [8] it was 0.622; in test [10], 0.0063; in [15] it was 0.104; in test [16] it was -0.0832; with Torsin-1A (Homo sapiens) [17] it was -0.0843. The composite z-score is -0.309 with Torsin-1A (Homo sapiens) [18] and 0.693 in test [19]. For the same molecule, the z-score in test [7] was -0.081; in test [9], 0.806 (inactive); in test [11], -6.38 (inactive); in test [12], -0.617 (inactive); in test [13], -0.636 (inactive); in test [14] it was 0.0638 (inactive).

Take `Cc1ccc(C(C)CC(O)C2C=CC3C(=O)N(Cc4ccccc4)C(=O)C3N2n2cnnc2)o1` (stereo not given): the composite z-score was 1.54 in test [1]; 0.942 in test [2]; -0.103 in test [3]; 0.923 in [4]; 0.713 in test [5]; 0.0103 in test [6]. In addition, the composite z-score in the test on Lefty1 stood at 0.273; in [8] it was 0.842; in test [10], 1.36; in test [15], 0.352; in test [16], 1.36; with Torsin-1A (Homo sapiens) [17] it was 0.173. Besides, the results for the composite z-score (with Torsin-1A (Homo sapiens) [18]; in [19]) were 0.663 and -0.265, respectively. Further, the z-score was -1.49 in [7]; 0.785 (inactive) in test [9]; -0.167 (inactive) in test [11]; 0.928 (inactive) in [12]; 0.323 (inactive) in test [13]; 1.14 (inactive) in [14].

In the case of `CCOC(=O)C[C@H]1[C@H](OC(=O)c2ccc(C(=O)c3ccccc3)cc2)[C@@H](NC(=O)C2CCCCC2)c2cc(OCCCO)ccc2N1C(=O)Cc1ccc(OC)cc1`, the composite z-score is 0.027 in test [1]; 0.785 in [2]; 0.494 in test [3]; 0.441 in test [4]; 0.432 in test [5]; 0.0799 in test [6]. Besides, the composite z-score with Lefty1 stood at 0.942; in test [8], 0.221; in test [10] it was 0.354; in test [15] it was 0.519; in test [16], 0.0497; with Torsin-1A (Homo sapiens) [17] it was 0.192. The composite z-score in the test with Torsin-1A (Homo sapiens) [18] was 1.24; in test [19] it was 0.761. The z-score is 1.36 in test [7]; 0.13 (inactive) in [9]; -0.281 (inactive) in [11]; 0.193 (inactive) in test [12]; 1.24 (inactive) in [13]; -0.0721 (inactive) in test [14].

For `COc1ccc(C#Cc2ccc3c(c2)[C@]2(C(=O)N3)[C@H](C(=O)O)[C@H]3C(=O)O[C@H](c4ccccc4)[C@H](c4ccccc4)N3[C@@H]2c2ccc(OCCO)cc2)cc1`, the composite z-score in test [1] was 2.61; in [2], 1.19; in test [3], 0.681; in test [4] it was 0.836; in test [5], 0.714; in [6] it was 0.56. The composite z-score in the test with Lefty1 was 0.128; in test [8] it was 1.18; in test [10], 0.356; in test [15], 1.59; in [16], 0.399; with Torsin-1A (Homo sapiens) [17] it was -0.0331. Moreover, the values for the composite z-score (with Torsin-1A (Homo sapiens) [18]; in test [19]) were 0.739 and 1.3, respectively. Further, the z-score in test [7] was -2.47; in [9], -5.18 (inactive); in test [11], -0.969 (inactive); in test [12], -0.859 (inactive); in test [13] it was 0.272 (inactive); in [14], 0.408 (inactive).
